# Assay results as given in PubChem BioAssay.
# “And” between values parts separate entries of the source, which are not always exact repeats. Equal entries are not always repeated. A structure can be active in one record and inactive in another. The source made the active and inactive calls. Cut-off read from the data, not from the text of the source: active = inhibition above about 80%; inactive = the rest.
# Experiment: UWB1.289_BRCA1 ovarian cancer growth, cell-based, BGB or cisplatin combinations (AID 1671459)
# Settings: UWB1.289 BRCA1 ovarian carcinoma, drug combinations, cisplatin combination, concentration series, at 5 µM, stronger effect = higher value
row,Structure (SMILES),inhibition
1,COc1ccccc1S(=O)(=O)Nc1ccc2c(c1)CN(C)C(=O)N2,55.6%
2,Cc1cc(C#N)cc(C)c1Oc1nc(Nc2ccc(C#N)cc2)nc(N)c1Br,2.3%
3,Nc1ncn(C2OC(CO)C(O)C2O)c(=O)n1 (stereo not drawn),51%
4,Cc1cc(C)c(Nc2ccnc(Nc3ccc(C#N)cc3)n2)c(C)c1,45%
5,COc1ccc(CC(N)C(=O)NC2C(CO)OC(n3cnc4c(N(C)C)ncnc43)C2O)cc1 (stereo not drawn),117% and 111%
6,O=c1ccn(C2OC(CO)C(O)C2O)c(=O)[nH]1 (stereo not drawn),-14.1% and -9.02%
7,CC=C1NC(=O)C2CSSCCC=CC(CC(=O)NC(C(C)C)C(=O)N2)OC(=O)C(C(C)C)NC1=O (stereo not drawn),131% and 130%
8,CN(C)CC(=O)Nc1ccc2[nH]c(=O)c3ccccc3c2c1,16.4% and 6.78% and -0.772%
9,CC1OC(n2cc(F)c(=O)[nH]c2=O)C(O)C1O (stereo not drawn),4%
10,Nc1ccn(C2OC(CO)C(O)C2(F)F)c(=O)n1 (stereo not drawn),101% and 97.9% and 125%
11,Cc1cn(C2CC(N=[N+]=[N-])C(CO)O2)c(=O)[nH]c1=O (stereo not drawn),-5.2% and 7.24%
12,CC(C=CC(=O)NO)=CC(C)C(=O)c1ccc(N(C)C)cc1 (stereo not drawn),131%
13,NC(=S)NN=Cc1ncccc1N,62.5%
14,CC(C)(C#N)c1ccc(N2C(=O)OCc3cnc4ccc(-c5cnc6ccccc6c5)cc4c32)cc1,99.8%
15,CC1CN(c2c(F)c(N)c3c(=O)c(C(=O)O)cn(C4CC4)c3c2F)CC(C)N1 (stereo not drawn),7.13%
16,CCCCN(Cc1ccc(C(=O)NO)cc1)C(=O)Nc1ccccc1,64.1% and 65%
17,O=c1[nH]cnc2c1ncn2C1OC(CO)C(O)C1O (stereo not drawn),-16.4% and -23.2%
18,Cc1cc(C=CC#N)cc(C)c1Nc1ccnc(Nc2ccc(C#N)cc2)n1,96.7%
19,CC(Oc1cc(-c2cnn(C3CCNCC3)c2)cnc1N)c1c(Cl)ccc(F)c1Cl (stereo not drawn),38.8%
20,O=C(O)c1cc2cccc([N+](=O)[O-])c2[nH]1,-8.12%
21,O=c1[nH]c(=O)n(C2CC(O)C(CO)O2)cc1I (stereo not drawn),-6.29%

# Experiment: human astrocyte viability loss, single and combined drugs, cytotoxicity control for chromothriptic childhood tumor combination screen, cell-based, BGB or cisplatin IC20 combos (AID 1671460);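 note: cells exposed to compounds for 96 hours before viability readout; 0% = vehicle and 100% = killing control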
# Settings: Human astrocytes, drug combinations, at 0.5 µM, stronger effect = higher value
row,Structure (SMILES),inhibition
1,COc1ccccc1S(=O)(=O)Nc1ccc2c(c1)CN(C)C(=O)N2,9.7% (inactive)
2,Cc1cc(C#N)cc(C)c1Oc1nc(Nc2ccc(C#N)cc2)nc(N)c1Br,3.72% (inactive)
3,Nc1ncn(C2OC(CO)C(O)C2O)c(=O)n1 (stereo not drawn),13.2% (inactive)
4,Cc1cc(C)c(Nc2ccnc(Nc3ccc(C#N)cc3)n2)c(C)c1,11.9% (inactive)
5,COc1ccc(CC(N)C(=O)NC2C(CO)OC(n3cnc4c(N(C)C)ncnc43)C2O)cc1 (stereo not drawn),40.4% (inactive) and 94.2% (active)
6,O=c1ccn(C2OC(CO)C(O)C2O)c(=O)[nH]1 (stereo not drawn),8.08% (inactive) and -8.91% (inactive)
7,CC=C1NC(=O)C2CSSCCC=CC(CC(=O)NC(C(C)C)C(=O)N2)OC(=O)C(C(C)C)NC1=O (stereo not drawn),102% (active) and 101% (active)
8,CN(C)CC(=O)Nc1ccc2[nH]c(=O)c3ccccc3c2c1,0.7% (inactive) and -7.07% (inactive) and 10.3% (inactive)
9,CC1OC(n2cc(F)c(=O)[nH]c2=O)C(O)C1O (stereo not drawn),-18.2% (inactive)
10,Nc1ccn(C2OC(CO)C(O)C2(F)F)c(=O)n1 (stereo not drawn),70% (inactive) and 73.6% (inactive) and 72.6% (inactive)
11,Cc1cn(C2CC(N=[N+]=[N-])C(CO)O2)c(=O)[nH]c1=O (stereo not drawn),1.65% (inactive) and 1.35% (inactive)
12,CC(C=CC(=O)NO)=CC(C)C(=O)c1ccc(N(C)C)cc1 (stereo not drawn),97% (active)
13,NC(=S)NN=Cc1ncccc1N,13.8% (inactive)
14,CC(C)(C#N)c1ccc(N2C(=O)OCc3cnc4ccc(-c5cnc6ccccc6c5)cc4c32)cc1,-4.16% (inactive)
15,CC1CN(c2c(F)c(N)c3c(=O)c(C(=O)O)cn(C4CC4)c3c2F)CC(C)N1 (stereo not drawn),-1.22% (inactive)
16,CCCCN(Cc1ccc(C(=O)NO)cc1)C(=O)Nc1ccccc1,12.4% (inactive) and -2.38% (inactive)
17,O=c1[nH]cnc2c1ncn2C1OC(CO)C(O)C1O (stereo not drawn),3.07% (inactive) and 14% (inactive)
18,Cc1cc(C=CC#N)cc(C)c1Nc1ccnc(Nc2ccc(C#N)cc2)n1,1.39% (inactive)
19,CC(Oc1cc(-c2cnn(C3CCNCC3)c2)cnc1N)c1c(Cl)ccc(F)c1Cl (stereo not drawn),-2.23% (inactive)
20,O=C(O)c1cc2cccc([N+](=O)[O-])c2[nH]1,-16% (inactive)
21,O=c1[nH]c(=O)n(C2CC(O)C(CO)O2)cc1I (stereo not drawn),-11.4% (inactive)

# Same assay, conditions: Human astrocytes, drug combinations, measured here: combo with BGB IC20, at 0.5 µM, stronger effect = higher value
row,Structure (SMILES),inhibition
1,COc1ccccc1S(=O)(=O)Nc1ccc2c(c1)CN(C)C(=O)N2,13.1%
2,Cc1cc(C#N)cc(C)c1Oc1nc(Nc2ccc(C#N)cc2)nc(N)c1Br,14%
3,Nc1ncn(C2OC(CO)C(O)C2O)c(=O)n1 (stereo not drawn),17.7%
4,Cc1cc(C)c(Nc2ccnc(Nc3ccc(C#N)cc3)n2)c(C)c1,11.7%
5,COc1ccc(CC(N)C(=O)NC2C(CO)OC(n3cnc4c(N(C)C)ncnc43)C2O)cc1 (stereo not drawn),44.5% and 93.9%
6,O=c1ccn(C2OC(CO)C(O)C2O)c(=O)[nH]1 (stereo not drawn),10.4% and -14.8%
7,CC=C1NC(=O)C2CSSCCC=CC(CC(=O)NC(C(C)C)C(=O)N2)OC(=O)C(C(C)C)NC1=O (stereo not drawn),105% and 103%
8,CN(C)CC(=O)Nc1ccc2[nH]c(=O)c3ccccc3c2c1,-4.06% and -11% and -10.6%
9,CC1OC(n2cc(F)c(=O)[nH]c2=O)C(O)C1O (stereo not drawn),-17.6%
10,Nc1ccn(C2OC(CO)C(O)C2(F)F)c(=O)n1 (stereo not drawn),71.3% and 72.2% and 72.3%
11,Cc1cn(C2CC(N=[N+]=[N-])C(CO)O2)c(=O)[nH]c1=O (stereo not drawn),10% and -0.346%
12,CC(C=CC(=O)NO)=CC(C)C(=O)c1ccc(N(C)C)cc1 (stereo not drawn),96.5%
13,NC(=S)NN=Cc1ncccc1N,17.9%
14,CC(C)(C#N)c1ccc(N2C(=O)OCc3cnc4ccc(-c5cnc6ccccc6c5)cc4c32)cc1,-12.4%
15,CC1CN(c2c(F)c(N)c3c(=O)c(C(=O)O)cn(C4CC4)c3c2F)CC(C)N1 (stereo not drawn),2.7%
16,CCCCN(Cc1ccc(C(=O)NO)cc1)C(=O)Nc1ccccc1,32.5% and 11.7%
17,O=c1[nH]cnc2c1ncn2C1OC(CO)C(O)C1O (stereo not drawn),13.9% and 6.47%
18,Cc1cc(C=CC#N)cc(C)c1Nc1ccnc(Nc2ccc(C#N)cc2)n1,-1.88%
19,CC(Oc1cc(-c2cnn(C3CCNCC3)c2)cnc1N)c1c(Cl)ccc(F)c1Cl (stereo not drawn),-5.88%
20,O=C(O)c1cc2cccc([N+](=O)[O-])c2[nH]1,-13.8%
21,O=c1[nH]c(=O)n(C2CC(O)C(CO)O2)cc1I (stereo not drawn),-7.44%
